Source: PubChem BioAssay AID720504 (National Center for Advancing Translational Sciences (NCATS), 2013)
Among all 360,000 compounds or so, about 10,000 (2.8%) were called active. About 4% were inconclusive and are not listed. The entries come from a sample that favours actives as a whole. A number with no mark means an inactive call. The call rests on the fitted dose curve; in most records, active means well fitted inhibition curve with a large enough effect; inconclusive means small, poorly fitted or top-dose-only effect; inactive means flat fitted curve, though single readings scatter.

Biological target: Serine/threonine-protein kinase PLK1 (Homo sapiens) (UniProt P53350)
Sequence (P53350 whole entry, looked up, the tested form may be a part): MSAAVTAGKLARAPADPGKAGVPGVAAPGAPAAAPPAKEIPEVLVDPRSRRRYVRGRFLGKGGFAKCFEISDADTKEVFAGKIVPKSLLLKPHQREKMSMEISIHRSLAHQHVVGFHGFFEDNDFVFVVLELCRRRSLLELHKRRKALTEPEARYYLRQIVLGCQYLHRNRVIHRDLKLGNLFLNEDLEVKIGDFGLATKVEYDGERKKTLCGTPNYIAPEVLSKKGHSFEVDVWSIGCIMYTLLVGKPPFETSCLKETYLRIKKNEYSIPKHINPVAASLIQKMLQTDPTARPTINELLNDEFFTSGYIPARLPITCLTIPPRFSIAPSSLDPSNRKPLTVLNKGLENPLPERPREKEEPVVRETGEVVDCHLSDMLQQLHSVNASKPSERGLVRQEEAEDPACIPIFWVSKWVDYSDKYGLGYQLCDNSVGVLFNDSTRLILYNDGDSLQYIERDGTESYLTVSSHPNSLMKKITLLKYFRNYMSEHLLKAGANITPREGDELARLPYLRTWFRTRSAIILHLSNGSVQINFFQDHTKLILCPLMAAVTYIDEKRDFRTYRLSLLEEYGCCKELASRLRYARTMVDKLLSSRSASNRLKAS
Assay: qHTS for Inhibitors of PLK1-PDB (polo-like kinase 1 - polo-box domain): Primary Screen; further: nearly all actives have a fitted effect of over 65% in size; on max response, negative = inhibition: series mostly up to about 57 µM
Conditions: Plk1 PBD binding of FITC phosphopeptide, fluorescence polarization
From the text: The polo-like kinase 1 (Plk1) is a member of a conserved subfamily of serine / threonine protein kinases that plays a pivotal roles in cell proliferation. It has a C-terminal non-catalytic region called the polo-box domain (PBD) that plays a crucial role in the subcellular localization of the Plk1. […] Furthermore, depletion of the overexpressed Plk1 by RNAi efficiently induces apoptotic cell death in cancer and reduces tumor growth in mouse xenograft models. Thus, targeting Plk1 is an appealing strategy for anti-cancer therapy. Therefore, this project aimed to screen the Molecular Libraries Small Molecule Repository (MLSMR) using a novel approach to find inhibitors that target the Plk1 PBD instead of the conventional N-terminal catalytic domain. This project employed a fluorescence polarization (FP) assay using a FITC-conjugated phospho-9-mer (p-9-mer) peptide and purified human Plk1 PBD protein. The identified small molecule inhibitors of Plk1 PBD can then further be developed into useful tools for biomedical and clinical research that complements or replaces current relevant disease therapy. NIH Chemical Genomics Center [NCGC] NIH Molecular Libraries Probe Centers Network [MLPCN] MLPCN Grant: MH100728 Assay Submitter (PI): Kyung Lee, NCI
Four microliter of 25 nM FITC-p-9-mer + 60 nM Plk1 PBD in buffer solution (final concentrations 25 nM and 60 nM respectively) or 4 uL of 25 nM FITC-p-9-mer (final concentration 25 nM) in buffer will be dispensed into a 1,536 Greiner medium-binding black solid plate. Small molecules at final concentrations of 18 nM to 57 uM and positive control phospho-9-mer (sequence: Ac-PPLHSpTAI-NH2) at final concentrations 26 nM to 57 uM and phospho-13-mer (sequence: Ac-[…]pTAI-NH2) at final concentrations of 1 nM to 2.3 uM will be pin-transferred (23 nL) to the plate via a Kalypsys pin-tool robotics equipped with a 1,536-pin array. The reaction plate will be centrifuged for 1 min at 1000 rpm and incubated at room temperature for 10 min. The FITC fluorescence signals will be read using the PerkinElmer ViewLux plate reader at 480 / 20 nm excitation and 540 / 20 nm S and P polarization emission wavelengths. Reagent bottles will be kept submerged into 4 °C recirculating chiller bath and all liquid lines will be covered with aluminum foil to minimize degradation. Library plates will be screened starting from the lowest to the highest concentrations to minimize compound carryover. Vehicle only plates, with DMSO being pin-transferred instead of compound solutions, will be included regularly throughout the screen to record any systematic shifts in assay signal.
On the % scale 0 is the no-effect control and ±100 the full control effect; potency means the concentration at half of the fitted maximal effect.

Point of comparison: `CCCc1nc2ccccc2n1C(C)C(=O)NC(C)(C)C` (centres undefined), max response, negative = inhibition -5.55%. Against it:
- CC1(C(=O)NS(=O)(=O)c2cccc(OC(F)F)c2)CCN1C(=O)C1CC1 (centres undefined) — higher, 3.22%
- CCCNC(=O)C1(C)CCN1C(=O)C1(c2ccccc2)CC1 (centres undefined) — higher, -4.48%
- CC(C)(C)Cc1c(C2CCCCC2)nc2ccc(Br)cn12 — higher, 3.52%
- COc1ccc(CNC(=O)C2CCN(S(=O)(=O)c3ccc(SC)cc3)CC2)cc1 — lower, -7.7%
- COc1ccc(CNC(=O)C2CCN(S(=O)(=O)N3CCOCC3)CC2)cc1 — higher, 3.12%
- CC1(C(=O)NCc2cccc3ccccc23)CCN1Cc1ccc(-c2ccccc2)o1 (centres undefined) — lower, -8.62%
- CCc1nc2ccc(C(=O)NCCNC(C)=O)cn2c1N(CC)Cc1cccc(Br)c1 — higher, -0.869%
- CCC(C(=O)NCc1ccccc1)n1c(Cc2cc(F)cc(F)c2)nc2ccccc21 (centres undefined) — higher, 2.43%
- O=C(NCCN1CCOCC1)C1CCN(S(=O)(=O)c2ccccc2)CC1 — higher, 1.1%
- CC(CCc1ccccc1)NC(=O)c1ccc(Br)o1 (centres undefined) — lower, -7.05%
- O=C(NCc1cccs1)c1ccc(Br)o1 — higher, -4.89%
- O=C(COC(=O)/C=C/c1ccc(Cl)cc1)NC1CCS(=O)(=O)C1 (centres undefined) — higher, 3.25%
- O=S1(=O)CC(N2CCSCC2)CN1Cc1cn(Cc2cccc(Cl)c2)nn1 (centres undefined) — higher, 1.2%
- CSCCC(C(=O)NC(C)(C)C)n1c(-c2ccccc2)nc2ccccc21 (centres undefined) — lower, -11.3%
- COc1cc(/C=N/NC(=S)Nc2cccnc2)cc(OC)c1O — lower, -21%
- COc1cc(/C=N/O)cc(Br)c1OS(=O)(=O)c1ccc(C)cc1 — higher, 4.61%
- C[C@H]1CN([C@@H](C)CO)C(=O)c2cc(Br)cnc2O[C@H]1CN(C)S(=O)(=O)c1cccs1 — lower, -9.15%
- COc1ccc(CN2C(=O)C(CC(=O)NCCN3CCOCC3)CC(C(=O)N(C(C)C)C(C)C)=C2C)cc1 (centres undefined) — higher, 4.68%
- Cc1ccc(NC(=O)COC(=O)CN2CCSC2=O)cc1F — higher, 3.55%
- O=C1CCCc2nn(-c3ccccc3)nc21 — lower, -8.07%
- Nc1ccc2nn(-c3ccc(Cl)cc3)nc2c1 — lower, -7.93%
- CCc1nc2c(OCCOc3ccc(F)cc3)cccn2c1N(C)C(=O)c1ccccc1F — higher, -3.7%
- CC(=O)c1cccc(-c2cnc3c(NC=O)cc(-c4ccccc4Oc4ccccc4)cn23)c1 — higher, -5.21%
- C[C@@H]1CN([C@@H](C)CO)C(=O)CCCn2nncc2CO[C@@H]1CN(C)S(=O)(=O)c1ccc(-c2ccccc2)cc1 — lower, -14.2%
- O=C1[C@H]2[C@@H](c3ccc(C(F)(F)F)cc3)N[C@]3(CCCN(Cc4ccc(Cl)cc4)C3=O)[C@H]2C(=O)N1Cc1ccccc1 — higher, -4.13%
- CCOC(=O)C(=O)Nc1nc(-c2ccccc2)c(CC)s1 — lower, -16.3%
- CCOc1ccc(-c2nc(C)sc2CC(=O)O)cc1 — higher, -0.634%
- CC(C)n1ncc2c(C(=O)N3CCN(Cc4cccs4)CC3)cc(C3CC3)nc21 — lower, -8.38%
- Cc1cccc(C)c1-n1nnnc1C1(C)CCC(=O)N1CCOc1ccccc1 (centres undefined) — lower, -8.78%
- COc1ccc(C2=Nc3ccccc3NC(=O)C2N(C(=O)c2cc3ccccc3[nH]2)c2ccccc2)cc1 (centres undefined) — higher, 5.46%
- CC(=O)N1CCN(C(=O)c2cc(-c3ccc(Cl)s3)nc3ccccc23)CC1 — higher, 4.68%
- Cc1cc(C(=O)OCC(=O)N2C(C)CCCC2C)c2ccccc2n1 (centres undefined) — lower, -9.12%
- O=C(Nc1ccc(F)cc1)C(CCc1ccccc1)N1CCN(CC(=O)N2CCCC2)CC1 (centres undefined) — higher, -3.84%
- Cc1ccc(C(=O)OCC(=O)NCc2ccc3c(c2)OCO3)s1 — lower, -7.48%
- COc1cccc(CC(=O)OCC(=O)NCc2ccc3c(c2)OCO3)c1 — higher, -5.11%
- Cc1c(C(=O)NCc2ccc(C#N)cc2)sc(=O)n1Cc1ccc(C(=O)N(C)C)cc1 — lower, -10.6%

With `COc1ccc(CNC(=O)C2CCN(S(C)(=O)=O)CC2)cc1` the Potency was 21.2 µM (active).
With `CC(CNC(=O)c1ccc(Br)o1)NC(=O)c1ccc(Br)o1` (centres undefined) the Potency was 2.99 µM (active).
In the case of `COc1cc(/C=N/Nc2ccc(C)cc2)cc(Br)c1O`, the Potency is reported as 29.9 µM (active).
For `c1ccc(-n2nc3ccccc3n2)cc1`, the Potency was 29.9 µM (active).
`C/C(=N/Nc1nc(-c2ccccc2)c(CC(=O)O)s1)c1ccccc1` was tested, and the Potency was 13.4 µM (active).
In the case of `COC(=O)c1cc(N2CCNCC2)nc2ccccc12`, the Potency is reported as 23.8 µM (active).
`Cc1cc(Br)ccc1SCC(=O)OCC(=O)NCc1ccc2c(c1)OCO2` was tested, and the Potency was 29.9 µM (active).
